Experimental data published in PubChem BioAssay AID624298 (National Center for Advancing Translational Sciences (NCATS), 2012).
Results filed as inconclusive are left out. Unmarked numbers belong to inactive results. Calls come from the whole dose curve; as a rule, active = well fitted activation curve with a large enough effect; inconclusive = small, poorly fitted or top-dose-only effect; inactive = no such curve, though single readings can be large or run the other way.

Assay: Activators of T cell receptors: Hit Validation; note: 0% is about no effect
Conditions: primary human leukocytes, cytokine release by HTRF, 48 h, TCR-stimulated with anti-CD3 beads; series mostly up to 46.1 µM; activation: at the top concentration
How it was run: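 Readout is IL-2 secretion by HTRF, measured after 48 hr in which primary human leukocytes received compound together with a-CD3 beads as the only TCR stimulus.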

Structure (SMILES) | activation
O=C1C=C(NCCc2ccccc2)C2(CCCCC2)O1 | 7.06%
Cc1ccc(C(CC(=O)O)Nc2nc(N3CCOCC3)nc(N3CCOCC3)n2)cc1 (configuration not stated) | 9.58%
CCOc1ccc(C(=O)N(CN2CCCC2=O)c2cccc(Cl)c2)cc1 | -1.4%
Cc1cc(NC(=O)CN2C(=O)NC(CC(C)C)C2=O)ccc1Br (configuration not stated) | 0.93%
O=C(OCc1cc(=O)n2cc(Br)ccc2n1)C1COc2ccccc2O1 (configuration not stated) | 6.24%
CC(=O)c1cccc(S(=O)(=O)N2CCC(C(=O)Nc3cccc(C(=O)NC4CC4)c3)CC2)c1 | 2.12%
CN(C)c1ccc(NC(=O)COC(=O)CNC(=O)c2cccs2)cc1 | -40.9%
N#Cc1ccc(CN2CCN(C(=O)c3ccc(S(=O)(=O)NCc4ccco4)cc3)CC2)cc1 | 9.02%
CN(C)c1cccc(C(=O)N(Cc2ccccc2)Cc2ccccc2)c1 | 1.38%
CC1CCCN(S(=O)(=O)c2ccc(NC(=O)C3CCN(C(=O)C(C)(C)C)CC3)cc2)C1 (configuration not stated) | 4.16%
CN=c1nc(-c2ccccc2)n(-c2ccccc2)s1 | 12.5%
CCCc1nc2ccccc2c(=O)n1CCc1ccccc1 | 4.77%
Cc1nn(Cc2ccccc2)c(C)c1C(=O)N1CCN(S(=O)(=O)/C=C/c2ccccc2)CC1 | 9.83%
O=C(COc1ncnc2c(Cl)cc(Cl)cc12)Nc1cc([N+](=O)[O-])ccc1Cl | 4.07%
CC1(NC(=O)CCNC(=O)c2ccc(C(C)(C)C)cc2)CCS(=O)(=O)C1 (configuration not stated) | 6.9%
Cc1onc(-c2c(F)cccc2Cl)c1C(=O)Nc1sc2c(c1C(N)=O)CCC2 | -4.8%
COc1ccc(OC)c(NC(=O)CSc2nc3[nH]c(=O)cc(O)c3s2)c1 | 10.8%
